Targets with a hit are over-represented here; the source holds about 7,900 in all. About 0.6% of all pairs of compound and target were hits.
Compound: c1cn2cc(-c3ccc4cn[nH]c4c3)nc(Nc3ccc(N4CCOCC4)cc3)c2n1 [entospletinib]
Experiment: log2 fold change, soluble protein after heating vs DMSO (PISA); higher = thermal stabilisation; K562 cells, 10 uM, 30 min; active = over 0.2 and 3.5 SD of the protein, either way, in both replicates (recomputed)
Procedure, shortened: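 K562 cells at 2×10^6 cells/mL were treated with 10 μM compound for 30 min. Aliquots were heated for 3 min across 48°C-58°C, pooled, and extracted in PBS with 0.5% NP-40 at 4°C; soluble protein was the supernatant after 21,000xg for 90 min. Soluble protein was quantified by TMTpro 16plex LC-MS/MS with channel sums equalised, and reported as log2 fold change in thermal stability against DMSO controls, with values from duplicates.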

UniProt Q8IYU8, sequence (Q8IYU8 whole entry, looked up): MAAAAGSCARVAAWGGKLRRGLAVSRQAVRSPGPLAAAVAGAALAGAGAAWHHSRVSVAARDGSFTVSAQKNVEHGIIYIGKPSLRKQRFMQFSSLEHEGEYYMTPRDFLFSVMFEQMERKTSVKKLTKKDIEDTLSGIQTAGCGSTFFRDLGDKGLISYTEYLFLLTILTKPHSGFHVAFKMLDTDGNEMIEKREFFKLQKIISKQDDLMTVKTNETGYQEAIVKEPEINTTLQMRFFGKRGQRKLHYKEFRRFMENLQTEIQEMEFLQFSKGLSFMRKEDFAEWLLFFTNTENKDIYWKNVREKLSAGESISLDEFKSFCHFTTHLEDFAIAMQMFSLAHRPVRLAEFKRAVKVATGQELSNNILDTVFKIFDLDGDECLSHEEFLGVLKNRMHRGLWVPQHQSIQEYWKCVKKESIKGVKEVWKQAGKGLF
UniProt Q4G0J3, sequence (Q4G0J3 whole entry, looked up): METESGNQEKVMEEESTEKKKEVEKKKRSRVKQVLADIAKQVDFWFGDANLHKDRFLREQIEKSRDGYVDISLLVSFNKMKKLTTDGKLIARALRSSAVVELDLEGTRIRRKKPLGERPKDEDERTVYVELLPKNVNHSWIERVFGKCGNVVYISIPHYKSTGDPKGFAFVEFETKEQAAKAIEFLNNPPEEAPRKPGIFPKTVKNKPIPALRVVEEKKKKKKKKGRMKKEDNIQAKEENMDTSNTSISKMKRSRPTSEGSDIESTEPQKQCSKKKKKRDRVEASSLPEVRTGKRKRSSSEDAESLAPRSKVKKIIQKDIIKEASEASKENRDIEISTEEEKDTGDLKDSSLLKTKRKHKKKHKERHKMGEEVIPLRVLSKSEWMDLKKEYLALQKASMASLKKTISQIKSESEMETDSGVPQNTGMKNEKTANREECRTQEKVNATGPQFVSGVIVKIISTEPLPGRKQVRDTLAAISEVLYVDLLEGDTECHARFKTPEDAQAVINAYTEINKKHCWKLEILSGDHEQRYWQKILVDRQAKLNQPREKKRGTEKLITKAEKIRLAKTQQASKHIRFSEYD
UniProt P11717, sequence (P11717 whole entry, looked up): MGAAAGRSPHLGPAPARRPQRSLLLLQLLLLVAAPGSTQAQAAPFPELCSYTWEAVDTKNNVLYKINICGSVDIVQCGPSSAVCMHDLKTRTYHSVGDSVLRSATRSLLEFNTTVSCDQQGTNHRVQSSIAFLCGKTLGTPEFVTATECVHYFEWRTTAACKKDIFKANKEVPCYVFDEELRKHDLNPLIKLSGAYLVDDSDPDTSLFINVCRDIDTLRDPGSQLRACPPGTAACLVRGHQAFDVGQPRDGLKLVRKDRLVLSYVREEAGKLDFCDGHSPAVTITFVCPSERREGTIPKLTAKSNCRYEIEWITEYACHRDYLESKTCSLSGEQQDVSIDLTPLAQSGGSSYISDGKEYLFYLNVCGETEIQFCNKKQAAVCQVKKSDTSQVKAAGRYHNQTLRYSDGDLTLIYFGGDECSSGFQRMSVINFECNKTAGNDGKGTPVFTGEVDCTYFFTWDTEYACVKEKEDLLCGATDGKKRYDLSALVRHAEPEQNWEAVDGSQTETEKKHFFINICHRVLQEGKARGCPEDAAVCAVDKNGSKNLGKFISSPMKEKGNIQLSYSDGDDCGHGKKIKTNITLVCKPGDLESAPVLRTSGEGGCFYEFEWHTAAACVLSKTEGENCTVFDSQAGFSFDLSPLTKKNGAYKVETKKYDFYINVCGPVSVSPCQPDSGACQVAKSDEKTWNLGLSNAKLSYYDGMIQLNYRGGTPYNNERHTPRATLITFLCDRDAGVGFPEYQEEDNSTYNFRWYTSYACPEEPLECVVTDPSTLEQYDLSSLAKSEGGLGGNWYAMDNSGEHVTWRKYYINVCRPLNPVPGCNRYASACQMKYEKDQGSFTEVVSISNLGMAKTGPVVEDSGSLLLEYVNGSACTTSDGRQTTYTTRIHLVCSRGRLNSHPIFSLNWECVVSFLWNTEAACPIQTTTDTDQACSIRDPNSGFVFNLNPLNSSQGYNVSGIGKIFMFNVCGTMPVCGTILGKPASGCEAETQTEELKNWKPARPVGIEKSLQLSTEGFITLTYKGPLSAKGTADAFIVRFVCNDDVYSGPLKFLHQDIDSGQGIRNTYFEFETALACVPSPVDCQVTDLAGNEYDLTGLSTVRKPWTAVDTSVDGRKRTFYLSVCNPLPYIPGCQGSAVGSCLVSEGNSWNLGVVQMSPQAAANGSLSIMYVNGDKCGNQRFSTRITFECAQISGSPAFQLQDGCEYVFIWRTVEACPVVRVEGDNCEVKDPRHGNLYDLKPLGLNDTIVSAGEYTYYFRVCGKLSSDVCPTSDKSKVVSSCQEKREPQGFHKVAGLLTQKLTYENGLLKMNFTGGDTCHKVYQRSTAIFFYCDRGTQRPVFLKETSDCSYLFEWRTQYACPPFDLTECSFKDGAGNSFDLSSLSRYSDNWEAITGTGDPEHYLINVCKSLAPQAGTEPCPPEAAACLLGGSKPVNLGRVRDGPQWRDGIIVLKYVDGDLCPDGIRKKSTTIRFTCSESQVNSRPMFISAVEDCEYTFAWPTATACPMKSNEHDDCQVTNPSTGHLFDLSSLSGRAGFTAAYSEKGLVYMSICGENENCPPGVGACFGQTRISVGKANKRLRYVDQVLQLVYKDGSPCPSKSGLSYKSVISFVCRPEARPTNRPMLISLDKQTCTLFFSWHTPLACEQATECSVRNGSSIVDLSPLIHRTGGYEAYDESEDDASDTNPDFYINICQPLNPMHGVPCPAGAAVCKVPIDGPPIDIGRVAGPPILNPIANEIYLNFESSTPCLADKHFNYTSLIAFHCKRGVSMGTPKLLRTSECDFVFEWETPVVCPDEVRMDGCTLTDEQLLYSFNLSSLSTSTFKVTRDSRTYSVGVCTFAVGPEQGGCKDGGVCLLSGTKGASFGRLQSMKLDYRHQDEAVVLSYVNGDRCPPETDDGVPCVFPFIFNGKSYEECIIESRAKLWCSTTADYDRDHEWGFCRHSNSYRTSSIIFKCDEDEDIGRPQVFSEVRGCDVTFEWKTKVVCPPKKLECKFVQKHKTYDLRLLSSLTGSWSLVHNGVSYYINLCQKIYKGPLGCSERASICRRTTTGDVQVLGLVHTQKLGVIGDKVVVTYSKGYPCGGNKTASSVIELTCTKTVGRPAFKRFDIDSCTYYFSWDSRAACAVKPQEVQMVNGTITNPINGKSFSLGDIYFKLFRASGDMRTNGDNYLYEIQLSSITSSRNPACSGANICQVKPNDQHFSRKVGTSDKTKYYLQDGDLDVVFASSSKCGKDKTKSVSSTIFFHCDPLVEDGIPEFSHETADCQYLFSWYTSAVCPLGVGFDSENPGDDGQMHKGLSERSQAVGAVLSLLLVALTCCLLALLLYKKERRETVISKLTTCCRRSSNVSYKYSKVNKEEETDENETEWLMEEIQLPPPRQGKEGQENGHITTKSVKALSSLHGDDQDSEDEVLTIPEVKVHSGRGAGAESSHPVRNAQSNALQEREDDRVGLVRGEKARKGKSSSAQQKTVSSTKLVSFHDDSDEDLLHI
UniProt P45984, sequence (P45984 whole entry, looked up): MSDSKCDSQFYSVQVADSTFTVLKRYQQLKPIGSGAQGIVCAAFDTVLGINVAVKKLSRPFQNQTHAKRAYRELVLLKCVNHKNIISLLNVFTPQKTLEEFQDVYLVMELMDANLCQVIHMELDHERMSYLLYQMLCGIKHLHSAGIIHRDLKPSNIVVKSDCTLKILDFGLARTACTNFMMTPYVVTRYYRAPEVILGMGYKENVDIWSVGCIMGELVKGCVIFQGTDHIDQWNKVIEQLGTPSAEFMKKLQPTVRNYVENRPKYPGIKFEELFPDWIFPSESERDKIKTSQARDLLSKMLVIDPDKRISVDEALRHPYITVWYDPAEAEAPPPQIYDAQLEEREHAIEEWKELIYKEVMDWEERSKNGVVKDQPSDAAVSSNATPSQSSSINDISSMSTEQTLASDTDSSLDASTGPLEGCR
UniProt Q15528, sequence (Q15528 whole entry, looked up): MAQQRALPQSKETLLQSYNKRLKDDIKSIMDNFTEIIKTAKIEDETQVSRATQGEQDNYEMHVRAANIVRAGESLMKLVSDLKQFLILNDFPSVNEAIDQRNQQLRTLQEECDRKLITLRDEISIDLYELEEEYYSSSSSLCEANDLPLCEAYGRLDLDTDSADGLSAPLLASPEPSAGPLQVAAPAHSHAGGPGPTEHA
UniProt Q8TDD5, sequence (Q8TDD5 whole entry, looked up): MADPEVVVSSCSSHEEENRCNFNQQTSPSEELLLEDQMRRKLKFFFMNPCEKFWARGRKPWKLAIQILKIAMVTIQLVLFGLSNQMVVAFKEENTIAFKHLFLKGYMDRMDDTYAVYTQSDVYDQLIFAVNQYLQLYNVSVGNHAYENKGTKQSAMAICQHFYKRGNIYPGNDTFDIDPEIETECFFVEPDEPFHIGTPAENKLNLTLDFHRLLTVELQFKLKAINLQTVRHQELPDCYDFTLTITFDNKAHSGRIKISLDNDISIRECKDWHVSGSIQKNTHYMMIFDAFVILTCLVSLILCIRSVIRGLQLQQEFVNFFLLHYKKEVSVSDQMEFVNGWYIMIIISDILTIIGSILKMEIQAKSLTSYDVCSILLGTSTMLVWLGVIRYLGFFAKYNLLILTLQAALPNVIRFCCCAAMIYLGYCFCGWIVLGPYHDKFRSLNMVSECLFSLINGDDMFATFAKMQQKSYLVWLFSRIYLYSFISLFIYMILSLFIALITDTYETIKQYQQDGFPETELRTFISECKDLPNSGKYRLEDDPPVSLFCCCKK
UniProt P33947, sequence (P33947 whole entry, looked up): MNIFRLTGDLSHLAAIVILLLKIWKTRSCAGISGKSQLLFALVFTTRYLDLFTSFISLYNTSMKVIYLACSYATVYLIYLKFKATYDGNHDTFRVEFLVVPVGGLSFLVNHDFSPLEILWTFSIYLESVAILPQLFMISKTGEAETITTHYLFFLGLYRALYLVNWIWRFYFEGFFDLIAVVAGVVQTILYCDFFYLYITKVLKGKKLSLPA

log2 fold change, inactive:
INPP1 (UniProt P49441) 0.017
KIF1B isoform 3 (UniProt O60333) 0.041
KIF3B (UniProt O15066) 0.23
MAP1LC3B2 (UniProt A6NCE7) -0.001
MAP4K4 isoform 3 (UniProt O95819) -0.019
LRRFIP1 (UniProt Q32MZ4) 0.004
KIF2C (UniProt Q99661) -0.097
MAD2L1 (UniProt Q13257) 0.064
MAN2B2 (UniProt Q9Y2E5) 0.004
IMMP1L (UniProt Q96LU5) -0.172
KCNK5 (UniProt O95279) 0.171
MAPK9 (UniProt P45984) -0.069
LARP1 (UniProt Q6PKG0) 0.028
MED1 (UniProt Q15648) 0.019
LARP4 isoform 4 (UniProt Q71RC2) 0.095
LPCAT3 (UniProt Q6P1A2) 0.012
MCOLN3 (UniProt Q8TDD5) -0.194
LRPPRC (UniProt P42704) 0.245
KDM1A isoform 2 (UniProt O60341) -0.066
LNPEP (UniProt Q9UIQ6) 0.013
MASTL (UniProt Q96GX5) -0.014
IK (UniProt Q13123) 0.015
MED12 isoform 2 (UniProt Q93074) 0.177
MFF (UniProt Q9GZY8) -0.029
MED25 isoform 3 (UniProt Q71SY5) -0.01
KDELR2 (UniProt P33947) 0.101
MICU2 (UniProt Q8IYU8) 0.019
MED22 (UniProt Q15528) -0.143
KPNA1 (UniProt P52294) 0.022
LARP7 isoform 3 (UniProt Q4G0J3) 0.006
MAPKAPK2 (UniProt P49137) -0.061
IGF2R (UniProt P11717) -0.004
MARK3 (UniProt P27448) -0.024
MAP2K2 (UniProt P36507) 0.021

Source: the supplement of paper PMC10849652
